Measurements taken from PubChem BioAssay (NCI).
This is part of a sample that, as a whole, favours compounds with a hit. Of some 79,000 tested, about 15% had one in any assay. Calls of active or inactive are those of the source. Rule as the data show it: active = growth inhibition above about 70%; inactive = the rest.

Test: NCI Yeast Anticancer Drug Screen. Data for the cln2 rad14 strain (AID 165);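 also: 0% = growth equal to vehicle treated cultures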
Conditions: S. cerevisiae cln2 rad14 strain, at 50.0 µM (retest, dose inferred, filed as 5.0), stronger effect = higher value
In short: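 Yeast strain cln2 rad14, bearing defects in cell cycle control and DNA repair, serves as the test system; values reflect growth inhibition compared with vehicle.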

Question: With COc1ccc(CN2CCCN(Cc3ccc(OC)cc3OC)C2c2ccc(N(CCCl)CCCl)cc2)c(OC)c1 as the compound, how does the growth inhibition read?
Answer: The growth inhibition was 43% (inactive).

Question: With [Cl][Pt+2][Cl].[NH-]c1ccc([N+](=O)[O-])cc1[NH-] as the compound, how does the growth inhibition read?
Answer: The growth inhibition was 94% (active).

Question: Which growth inhibition does the source give for O=C(Oc1ccc(S(=O)(=O)F)cc1F)c1ccccc1Cl here?
Answer: Its growth inhibition is 99% (active).

Question: For Oc1c(I)cc(I)cc1I, which growth inhibition is on record?
Answer: Its growth inhibition is 94% (active).

Question: With CCCCCCCCCCCCCCCC[N+](C)(C)CCOS(C)(=O)=O as the compound, how does the growth inhibition read?
Answer: The growth inhibition was 99% (active).

Question: For CN(C)CC1(N)C(=O)NC(=O)NC1=O, which growth inhibition is on record?
Answer: The growth inhibition was -1% (inactive).

Question: Which growth inhibition does the source give for CC1=C(O)C(=O)C=C2C1=CC=C1[C@@]2(C)CC[C@@]2(C)[C@@H]3C[C@](C)(C(=O)O)CC[C@]3(C)CC[C@]12C here?
Answer: Its growth inhibition is 98% (active).

Question: For CCC[CH2][Sn]([CH2]CCC)([N]=C=S)[N]=C=S, which growth inhibition is on record?
Answer: The growth inhibition was 97% (active).

Question: Which growth inhibition does the source give for O=C(C[n+]1ccccc1)C1CCc2ccccc2C1 (stereo not given) here?
Answer: Its growth inhibition is -5% (inactive).

Question: With [Cl][Pt][Cl].c1ccc([AsH](CC[AsH](c2ccccc2)c2ccccc2)c2ccccc2)cc1 as the compound, how does the growth inhibition read?
Answer: Its growth inhibition is 98% (active).

Question: Which growth inhibition does the source give for COc1cc(/C=C\[N+](=O)[O-])ccc1O here?
Answer: Its growth inhibition is 100% (active).

Question: For Cc1sc(Cc2ccccc2)nc1-c1ccc(N=Cc2ccc(N(CCCl)CCCl)cc2)cc1, which growth inhibition is on record?
Answer: The growth inhibition was 90% (active).

Question: With CC1(C)C2CCC([CH2][Hg][Cl])C1C2 (stereo not given) as the compound, how does the growth inhibition read?
Answer: The growth inhibition was 98% (active).

Question: With CC12C(=O)C=CCC1=CCC1C2CCC2(O)C(=O)OC3(C)C4CC5(C)C(COC16OC23C5C6=O)C(=O)O4 (stereo not given) as the compound, how does the growth inhibition read?
Answer: Its growth inhibition is 18% (inactive).

Question: With O=C(CBr)OCC(Br)CBr (stereo not given) as the compound, how does the growth inhibition read?
Answer: The growth inhibition was -4% (inactive).

Question: Which growth inhibition does the source give for S=c1[nH]c2ccccc2s1.[Pb] here?
Answer: The growth inhibition was -11% (inactive).

Question: Which growth inhibition does the source give for O=[N+]([O-])c1ccc(C(Br)Br)cc1 here?
Answer: Its growth inhibition is 99% (active).

Question: Which growth inhibition does the source give for CC(C)(C)[Si](OC(=O)N(CCCl)CCCl)(c1ccccc1)c1ccccc1 here?
Answer: Its growth inhibition is 83% (active).

Question: With CCCCCCCC[N+]12CN3CN(CN(C3)C1)C2 as the compound, how does the growth inhibition read?
Answer: The growth inhibition was -38% (inactive).

Question: Which growth inhibition does the source give for CC(C=O)[Se]c1ccccc1 (stereo not given) here?
Answer: Its growth inhibition is 48% (inactive).

Question: Which growth inhibition does the source give for CCOP(=O)(N=Nc1cccnc1)OCC here?
Answer: The growth inhibition was -17% (inactive).

Question: Which growth inhibition does the source give for COc1cc(/C=C/c2ccc(OC)c(O)c2)cc(OC)c1 here?
Answer: Its growth inhibition is 97% (active).

Question: Which growth inhibition does the source give for ClC1CCCCC1[Se](Cl)(Cl)C1CCCCC1Cl (stereo not given) here?
Answer: Its growth inhibition is 99% (active).

Question: Which growth inhibition does the source give for C/C(=N/NC(N)=S)c1ccc(Cl)cc1 here?
Answer: Its growth inhibition is 92% (active).

Question: For O=C(Nc1ccccc1)c1cc([N+](=O)[O-])ccc1O.[Ni], which growth inhibition is on record?
Answer: Its growth inhibition is 100% (active).

Question: With CC1(C)N=C(N)N=C(N)N1c1ccc(OCCCCNC(=O)Nc2ccc(S(=O)(=O)F)cc2)c(Cl)c1 as the compound, how does the growth inhibition read?
Answer: The growth inhibition was 98% (active).

Question: Which growth inhibition does the source give for Nc1nc(N)c(-c2ccc(Cl)c(Cl)c2)c(COc2ccc(CNC(=O)Nc3cccc(S(=O)(=O)F)c3)cc2Cl)n1 here?
Answer: The growth inhibition was 11% (inactive).

Question: Which growth inhibition does the source give for CC(=O)[O-].CC(=O)[O-].O=C(N/N=C/c1cc(Cl)cc(Cl)c1[OH2+])c1ccncc1.[Co+2] here?
Answer: The growth inhibition was 13% (inactive).

Question: With CC(Br)C(=O)C(CCN(C)C)(c1ccccc1)c1ccc(Br)s1 (stereo not given) as the compound, how does the growth inhibition read?
Answer: Its growth inhibition is 2% (inactive).

Question: With [N-]=[N+]=NC1(N=[N+]=[N-])C(=O)NN=C(c2ccccc2)C1=O (stereo not given) as the compound, how does the growth inhibition read?
Answer: Its growth inhibition is 87% (active).

Question: With NC(=O)c1cc([N+](=O)[O-])c(Cl)c([N+](=O)[O-])c1Cl as the compound, how does the growth inhibition read?
Answer: Its growth inhibition is 100% (active).

Question: For Nc1nc(N)c(-c2ccc(Cl)c(Cl)c2)c(CCc2ccc(CNC(=O)c3cccc(S(=O)(=O)F)c3)cc2)n1, which growth inhibition is on record?
Answer: The growth inhibition was 97% (active).

Question: For CCOC(=O)C(Cl)Cl, which growth inhibition is on record?
Answer: Its growth inhibition is -4% (inactive).

Question: Which growth inhibition does the source give for C1=C[N-]c2c3c(ccc2=C1)=CC=C[N-]3.C1=C[N-]c2c3c(ccc2=C1)=CC=C[N-]3.F[P-](F)(F)(F)(F)F.[Cu+2] here?
Answer: Its growth inhibition is 98% (active).

Question: With CCCCCCCCCCC(=O)O.[Pb] as the compound, how does the growth inhibition read?
Answer: Its growth inhibition is -1% (inactive).

Question: With CN(Cc1ccccc1)CC(O)c1cccc(I)c1 (stereo not given) as the compound, how does the growth inhibition read?
Answer: Its growth inhibition is 11% (inactive).

Question: Which growth inhibition does the source give for CCOc1c(Br)cc(N=Cc2ccc(N(CCCl)CCCl)c(OC)c2)cc1Br here?
Answer: The growth inhibition was 49% (inactive).

Question: Which growth inhibition does the source give for COC(=O)C1ON(c2ccccc2)C2c3ccccc3-c3ccccc3C12 (stereo not given) here?
Answer: Its growth inhibition is 67% (inactive).

Question: For COc1ccccc1C(Cc1ccc(N2C(N)=NC(N)=NC2(C)C)cc1)C(=O)Nc1ccc(S(=O)(=O)F)cc1 (stereo not given), which growth inhibition is on record?
Answer: The growth inhibition was -5% (inactive).

Question: Which growth inhibition does the source give for O=[N+]([O-])c1cc([N+](=O)[O-])c(Cl)s1 here?
Answer: The growth inhibition was 98% (active).
